Of roughly 7,900 targets only a part is listed; those with a hit were picked by preference. About 0.6% of all pairs of compound and target were hits. A number with no mark means an inactive call.
Columns and labels:
Experiment in all cases: log2 fold change, soluble protein after heating vs DMSO (PISA); higher = thermal stabilisation; K562 cells, 10 uM, 30 min; active = over 0.2 and 3.5 SD of the protein, either way, in both replicates (recomputed)
IRAK-1-4 Inhibitor I = compound: C1COCCN1CCN2C3=CC=CC=C3N=C2NC(=O)C4=CC(=CC=C4)[N+](=O)[O-] [IRAK-1-4 Inhibitor I]
How it was run: (§1)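 Soluble protein was defined as the supernatant after 21,000xg for 90 min. It came from K562 cells at 2×10^6 cells/mL given 10 μM compound for 30 min, heated in aliquots for 3 min across 48°C-58°C, pooled, and extracted in PBS with 0.5% NP-40 at 4°C, and was quantified by TMTpro 16plex LC-MS/MS with equalised channel sums. Thermal stability against control samples, from duplicates, is reported as log2 fold change.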

ibrutinib = compound: C=CC(=O)N1CCC[C@@H](n2nc(-c3ccc(Oc4ccccc4)cc3)c3c(N)ncnc32)C1 [ibrutinib]
How it was run: as §1

[1] = compound: CC(=O)c1cnc2ccc(-c3cc(Cl)c(O)c(Cl)c3)nc2c1N[C@H]1CC[C@H](CN(C)C)CC1
How it was run: as §1

ralimetinib = compound: CC(C)(C)Cn1c(N)nc2ccc(-c3[nH]c(C(C)(C)C)nc3-c3ccc(F)cc3)nc21 [ralimetinib]
How it was run: as §1

[2] = compound: CC(C)(O)CC(=O)NCCn1ccc2ncnc(Nc3ccc(Oc4cccc(C(F)(F)F)c4)c(Cl)c3)c21
How it was run: as §1

[3] = compound: CC(C)C1=C2N=C(C=C(N2N=C1)NCC3=CC=CC=C3)NCCCCCCN
How it was run: as §1

[4] = compound: CC(C)C[C@@H](C=O)NC(=O)[C@H](CC(C)C)NC(=O)[C@H](CC(C)C)NC(=O)OCc1ccccc1
How it was run: as §1

pinometostat = compound: CC(C)N(C[C@H]1O[C@@H](n2cnc3c(N)ncnc32)[C@H](O)[C@@H]1O)[C@H]1C[C@@H](CCc2nc3cc(C(C)(C)C)ccc3[nH]2)C1 [pinometostat]
How it was run: as §1

[5] = compound: CC1=C(C(CC(=O)N1)C2=CC=C(C=C2)C(F)(F)F)C(=O)NC3=C(C=C4C(=C3)C=NN4)F
How it was run: as §1

[6] = compound: CC1=C(C2=C(C=C1)C(=O)C3=CC=CC=C3N2CCCN)C
How it was run: as §1

[7] = compound: CC1=C(C=C(C=C1)NC(=O)C2=CC(=CC=C2)C(C)(C)C#N)NC3=CC4=C(C=C3)N=CN(C4=O)C
How it was run: as §1

[8] = compound: CC1=C(C=C(C=C1)NC(=O)C2=CC(=CC=C2)N(C)C)NC(=O)C3=CC=C(C=C3)O
How it was run: as §1

[9] = compound: CC1=CC=C(C=C1)SC2=C3C=C(SC3=CN=C2)C(=O)N
How it was run: as §1

[10] = compound: CC1=NC(=CC=C1)C2=C(N=C(N2)C(C)(C)C)C3=CC4=NC=CN=C4C=C3
How it was run: as §1

Nexturastat A = compound: CCCCN(Cc1ccc(C(=O)NO)cc1)C(=O)Nc1ccccc1 [Nexturastat A]
How it was run: as §1

vemurafenib = compound: CCCS(=O)(=O)Nc1ccc(F)c(C(=O)c2c[nH]c3ncc(-c4ccc(Cl)cc4)cc23)c1F [vemurafenib]
How it was run: as §1

[11] = compound: CCCS(=O)(=O)Nc1ccc(F)c(C(=O)c2c[nH]c3ncc(Cl)cc23)c1F
How it was run: as §1

[12] = compound: CCCc1cc(C)[nH]c(=O)c1CNC(=O)c1cc(-c2ccnc(N3CCN(C)CC3)c2)cc2c1cnn2C(C)C
How it was run: as §1

givinostat = compound: CCN(CC)Cc1ccc2cc(COC(=O)Nc3ccc(C(=O)NO)cc3)ccc2c1 [givinostat]
How it was run: as §1

barasertib = compound: CCN(CCCOc1ccc2c(Nc3cc(CC(=O)Nc4cccc(F)c4)[nH]n3)ncnc2c1)CCOP(=O)(O)O [barasertib]
How it was run: as §1

Sequence of UniProt O75494 (O75494 whole entry, looked up): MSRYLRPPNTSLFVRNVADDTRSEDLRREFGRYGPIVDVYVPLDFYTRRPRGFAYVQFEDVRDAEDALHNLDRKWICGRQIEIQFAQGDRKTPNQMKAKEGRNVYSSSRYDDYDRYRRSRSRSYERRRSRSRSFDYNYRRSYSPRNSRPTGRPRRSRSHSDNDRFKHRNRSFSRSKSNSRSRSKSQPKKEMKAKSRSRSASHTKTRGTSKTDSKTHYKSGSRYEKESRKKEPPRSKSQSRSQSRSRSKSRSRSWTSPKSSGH
Sequence of UniProt P42226 (P42226 whole entry, looked up): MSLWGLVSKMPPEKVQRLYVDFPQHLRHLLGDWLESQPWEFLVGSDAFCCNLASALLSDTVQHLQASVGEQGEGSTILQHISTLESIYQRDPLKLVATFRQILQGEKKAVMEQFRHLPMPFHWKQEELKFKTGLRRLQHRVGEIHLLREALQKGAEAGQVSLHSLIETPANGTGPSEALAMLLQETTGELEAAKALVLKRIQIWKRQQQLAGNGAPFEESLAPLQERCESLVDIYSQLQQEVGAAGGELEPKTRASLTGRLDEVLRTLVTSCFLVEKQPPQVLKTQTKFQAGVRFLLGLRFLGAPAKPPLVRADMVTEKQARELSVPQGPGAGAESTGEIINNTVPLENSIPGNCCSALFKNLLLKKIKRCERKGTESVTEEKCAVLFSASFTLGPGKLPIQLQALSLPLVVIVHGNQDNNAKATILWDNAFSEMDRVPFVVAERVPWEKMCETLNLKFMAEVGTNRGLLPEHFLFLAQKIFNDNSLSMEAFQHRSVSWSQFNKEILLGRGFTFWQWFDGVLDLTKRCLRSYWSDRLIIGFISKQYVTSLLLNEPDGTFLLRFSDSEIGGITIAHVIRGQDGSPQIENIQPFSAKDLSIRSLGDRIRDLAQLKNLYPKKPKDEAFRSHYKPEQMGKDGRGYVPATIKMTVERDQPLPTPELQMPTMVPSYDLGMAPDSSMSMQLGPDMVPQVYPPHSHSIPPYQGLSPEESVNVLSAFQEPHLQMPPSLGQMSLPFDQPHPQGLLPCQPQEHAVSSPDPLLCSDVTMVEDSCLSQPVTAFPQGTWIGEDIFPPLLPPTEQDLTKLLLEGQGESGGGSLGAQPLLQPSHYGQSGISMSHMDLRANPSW
Sequence of UniProt Q9UQ35 (Q9UQ35 whole entry, looked up): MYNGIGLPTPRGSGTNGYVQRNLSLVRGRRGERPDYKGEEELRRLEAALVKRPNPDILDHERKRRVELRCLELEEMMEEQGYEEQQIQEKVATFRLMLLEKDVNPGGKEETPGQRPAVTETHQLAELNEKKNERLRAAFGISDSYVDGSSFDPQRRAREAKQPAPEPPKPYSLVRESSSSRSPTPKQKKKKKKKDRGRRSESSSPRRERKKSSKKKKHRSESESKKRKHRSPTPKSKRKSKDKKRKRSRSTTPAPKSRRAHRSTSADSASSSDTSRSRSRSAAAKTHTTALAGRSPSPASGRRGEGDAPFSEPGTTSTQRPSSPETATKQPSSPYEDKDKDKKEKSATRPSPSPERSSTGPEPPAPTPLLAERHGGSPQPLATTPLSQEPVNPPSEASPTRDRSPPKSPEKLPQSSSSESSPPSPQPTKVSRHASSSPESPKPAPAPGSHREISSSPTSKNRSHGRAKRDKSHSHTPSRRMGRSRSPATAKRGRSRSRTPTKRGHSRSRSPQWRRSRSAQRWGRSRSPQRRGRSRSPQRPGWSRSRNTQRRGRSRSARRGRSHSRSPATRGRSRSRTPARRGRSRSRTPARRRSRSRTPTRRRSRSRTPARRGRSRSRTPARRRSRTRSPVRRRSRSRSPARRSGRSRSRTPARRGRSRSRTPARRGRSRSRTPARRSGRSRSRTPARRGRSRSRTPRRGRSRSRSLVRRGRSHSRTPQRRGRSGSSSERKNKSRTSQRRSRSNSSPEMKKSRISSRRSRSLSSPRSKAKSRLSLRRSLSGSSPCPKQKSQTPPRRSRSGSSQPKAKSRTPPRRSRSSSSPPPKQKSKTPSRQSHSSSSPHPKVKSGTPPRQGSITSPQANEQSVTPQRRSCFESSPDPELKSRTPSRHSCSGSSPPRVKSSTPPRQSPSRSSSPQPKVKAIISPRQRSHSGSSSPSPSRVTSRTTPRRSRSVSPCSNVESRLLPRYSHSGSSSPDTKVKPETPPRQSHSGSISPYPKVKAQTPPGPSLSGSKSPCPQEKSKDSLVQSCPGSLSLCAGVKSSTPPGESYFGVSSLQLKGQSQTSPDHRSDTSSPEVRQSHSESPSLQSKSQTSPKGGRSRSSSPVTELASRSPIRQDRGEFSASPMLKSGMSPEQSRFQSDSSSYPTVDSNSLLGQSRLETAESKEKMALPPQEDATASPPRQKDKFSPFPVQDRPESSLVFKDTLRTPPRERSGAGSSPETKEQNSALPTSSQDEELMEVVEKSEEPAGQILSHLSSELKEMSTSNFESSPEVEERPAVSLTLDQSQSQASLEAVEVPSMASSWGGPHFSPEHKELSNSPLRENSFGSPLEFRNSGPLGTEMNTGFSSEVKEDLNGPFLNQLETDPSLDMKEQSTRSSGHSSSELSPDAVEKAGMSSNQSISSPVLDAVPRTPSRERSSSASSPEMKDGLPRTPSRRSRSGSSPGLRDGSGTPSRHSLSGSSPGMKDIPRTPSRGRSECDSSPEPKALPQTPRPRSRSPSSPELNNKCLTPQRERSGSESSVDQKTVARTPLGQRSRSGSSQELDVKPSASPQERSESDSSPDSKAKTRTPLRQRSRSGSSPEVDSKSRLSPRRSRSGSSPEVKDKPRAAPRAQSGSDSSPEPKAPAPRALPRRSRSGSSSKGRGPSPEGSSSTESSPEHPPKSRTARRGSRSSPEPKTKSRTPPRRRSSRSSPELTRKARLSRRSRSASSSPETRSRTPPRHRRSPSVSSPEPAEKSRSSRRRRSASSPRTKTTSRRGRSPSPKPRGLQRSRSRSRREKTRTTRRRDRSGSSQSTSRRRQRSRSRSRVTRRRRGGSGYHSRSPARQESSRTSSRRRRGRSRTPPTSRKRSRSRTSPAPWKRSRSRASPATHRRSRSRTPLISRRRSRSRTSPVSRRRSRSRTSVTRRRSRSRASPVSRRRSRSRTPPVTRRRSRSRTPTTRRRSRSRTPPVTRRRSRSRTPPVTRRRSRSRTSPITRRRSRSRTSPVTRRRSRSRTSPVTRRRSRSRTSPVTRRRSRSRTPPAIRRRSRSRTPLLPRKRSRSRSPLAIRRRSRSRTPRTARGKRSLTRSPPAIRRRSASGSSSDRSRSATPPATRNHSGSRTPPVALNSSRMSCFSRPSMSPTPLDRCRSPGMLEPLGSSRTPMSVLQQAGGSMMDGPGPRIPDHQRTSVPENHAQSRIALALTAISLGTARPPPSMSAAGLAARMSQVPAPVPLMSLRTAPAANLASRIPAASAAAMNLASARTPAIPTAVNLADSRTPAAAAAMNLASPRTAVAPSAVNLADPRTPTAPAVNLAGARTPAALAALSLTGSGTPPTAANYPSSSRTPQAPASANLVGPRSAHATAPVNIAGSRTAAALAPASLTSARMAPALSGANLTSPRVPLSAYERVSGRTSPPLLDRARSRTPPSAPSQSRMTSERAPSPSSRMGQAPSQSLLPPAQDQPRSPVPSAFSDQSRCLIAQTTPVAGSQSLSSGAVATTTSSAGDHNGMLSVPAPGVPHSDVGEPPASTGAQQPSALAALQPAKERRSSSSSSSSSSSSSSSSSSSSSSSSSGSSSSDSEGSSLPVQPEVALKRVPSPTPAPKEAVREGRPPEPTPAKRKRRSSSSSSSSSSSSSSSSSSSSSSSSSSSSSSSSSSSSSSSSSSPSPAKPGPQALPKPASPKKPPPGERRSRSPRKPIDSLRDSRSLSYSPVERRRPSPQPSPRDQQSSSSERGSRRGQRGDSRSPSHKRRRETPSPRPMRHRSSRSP
Sequence of UniProt P27105 (P27105 whole entry, looked up): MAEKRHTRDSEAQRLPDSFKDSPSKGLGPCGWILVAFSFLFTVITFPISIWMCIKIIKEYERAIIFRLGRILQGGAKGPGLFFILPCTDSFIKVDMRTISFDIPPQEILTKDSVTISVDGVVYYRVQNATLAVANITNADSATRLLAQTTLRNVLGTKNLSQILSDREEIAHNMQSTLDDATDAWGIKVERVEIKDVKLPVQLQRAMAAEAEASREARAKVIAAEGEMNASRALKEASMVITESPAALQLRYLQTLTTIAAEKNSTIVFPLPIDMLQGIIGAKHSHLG
Sequence of UniProt Q9NUY8 (Q9NUY8 whole entry, looked up): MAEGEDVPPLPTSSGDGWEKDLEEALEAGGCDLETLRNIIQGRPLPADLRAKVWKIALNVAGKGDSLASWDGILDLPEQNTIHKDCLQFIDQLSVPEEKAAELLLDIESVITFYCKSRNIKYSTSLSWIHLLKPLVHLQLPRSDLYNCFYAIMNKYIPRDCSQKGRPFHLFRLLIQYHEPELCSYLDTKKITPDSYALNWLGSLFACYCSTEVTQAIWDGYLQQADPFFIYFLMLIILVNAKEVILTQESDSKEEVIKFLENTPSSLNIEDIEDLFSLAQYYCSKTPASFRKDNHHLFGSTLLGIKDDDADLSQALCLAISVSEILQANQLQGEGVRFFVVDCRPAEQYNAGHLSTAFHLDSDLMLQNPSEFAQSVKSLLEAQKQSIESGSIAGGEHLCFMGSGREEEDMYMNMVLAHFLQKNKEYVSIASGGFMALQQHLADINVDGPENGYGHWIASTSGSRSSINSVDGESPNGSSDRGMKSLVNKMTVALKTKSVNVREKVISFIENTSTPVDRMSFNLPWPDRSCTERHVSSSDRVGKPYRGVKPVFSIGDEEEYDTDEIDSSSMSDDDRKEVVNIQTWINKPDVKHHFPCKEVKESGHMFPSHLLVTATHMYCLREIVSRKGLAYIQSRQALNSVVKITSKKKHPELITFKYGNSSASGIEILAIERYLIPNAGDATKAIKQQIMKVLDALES
Sequence of UniProt Q9P016 (Q9P016 whole entry, looked up): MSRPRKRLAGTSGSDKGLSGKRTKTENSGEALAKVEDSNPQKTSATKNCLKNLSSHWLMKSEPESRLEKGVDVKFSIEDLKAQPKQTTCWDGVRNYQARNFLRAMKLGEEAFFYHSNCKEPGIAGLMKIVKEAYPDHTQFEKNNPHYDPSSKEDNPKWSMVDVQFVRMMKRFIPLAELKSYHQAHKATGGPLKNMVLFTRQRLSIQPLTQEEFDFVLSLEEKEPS

| Target | log2 fold change (IRAK-1-4 Inhibitor I) | log2 fold change (ibrutinib) | log2 fold change [1] | log2 fold change (ralimetinib) | log2 fold change [2] | log2 fold change [3] | log2 fold change [4] | log2 fold change (pinometostat) | log2 fold change [5] | log2 fold change [6] | log2 fold change [7] | log2 fold change [8] | log2 fold change [9] | log2 fold change [10] | log2 fold change (Nexturastat A) | log2 fold change (vemurafenib) | log2 fold change [11] | log2 fold change [12] | log2 fold change (givinostat) | log2 fold change (barasertib) |
| --- | --- | --- | --- | --- | --- | --- | --- | --- | --- | --- | --- | --- | --- | --- | --- | --- | --- | --- | --- | --- |
| TBCD (UniProt Q9BTW9) | 0.019 | -0.019 | -0.004 | 0.01 | -0.034 | -0.083 | 0.01 | -0.061 | 0.068 | -0.086 | 0.016 | 0.003 | 0.025 | 0.052 | -0.051 | 0.005 | 0.02 | -0.007 | 0.012 | 0.019 |
| TIAL1 isoform 2 (UniProt Q01085) | 0.044 | 0.011 | -0.035 | -0.05 | 0.001 | 0.106 | 0.019 | -0.039 | -0.02 | 0.238 (active) | -0.009 | 0.015 | -0.019 | 0.08 | 0.005 | 0.023 | 0.002 | -0.007 | -0.022 | -0.021 |
| SRRM2 (UniProt Q9UQ35) | -0.074 | -0.015 | -0.326 | 0.063 | 0.01 | -0.258 | 0.002 | 0.005 | -0.005 | -0.181 | -0.022 | 0.01 | -0.067 | 0.147 | 0.156 | 0.068 | 0.007 | 0.01 | 0.082 | -0.041 |
| TM9SF4 (UniProt Q92544) | -0.006 | 0.008 | -0.016 | 0.031 | -0.006 | -0.033 | 0.029 | 0.016 | -0.015 | 0.077 | 0.084 | -0.022 | 0.014 | -0.012 | -0.029 | 0.031 | 0.073 | 0.034 | 0.054 | 0.004 |
| TIPRL (UniProt O75663) | -0.011 | -0.005 | -0.067 | -0.007 | -0.065 | -0.173 | 0.048 | -0.015 | 0.069 | 0.017 | 0.011 | -0.017 | 0.007 | 0.013 | -0.05 | 0.022 | 0.046 | 0.02 | 0.032 | -0.007 |
| SLC25A38 (UniProt Q96DW6) | 0.005 | -0.001 | 0.003 | -0.053 | 0.035 | 0.049 | -0.018 | -0.03 | 0.012 | 0.01 | 0.075 | -0.011 | -0.047 | 0.076 | -0.012 | -0.059 | -0.019 | -0.145 | -0.004 | 0.014 |
| SYMPK (UniProt Q92797) | -0.029 | -0.087 | -0.057 | 0.099 | -0.296 | -0.026 | -0.061 | -0.115 | 0.078 | -0.033 | 0.042 | -0.004 | 0.05 | 0.005 | -0.103 | 0.119 | 0.212 | 0.051 | 0.145 | 0.042 |
| THYN1 (UniProt Q9P016) | -0.032 | -0.028 | 0.039 | -0.01 | 0.036 | -0.046 | 0.025 | 0.004 | -0.033 | 0.331 (active) | 0.008 | 0.013 | 0.003 | 0.056 | -0.022 | -0.004 | -0.004 | 0.003 | -0.135 | 0.008 |
| STAT6 (UniProt P42226) | -0.145 | 0.031 | -0.222 | 0.054 | -0.128 | -0.058 | 0.007 | 0.11 | 0.125 | -0.048 | -0.092 | -0.111 | 0.053 | 0.015 | 0.044 | 0.058 | 0.082 | -0.012 | 0.078 | 0.001 |
| SRSF10 (UniProt O75494) | -0.179 | 0.07 | -0.047 | 0.185 | 0.218 | 0.002 | 0.102 | 0.418 | 0.205 | -0.396 | -0.046 | 0.029 | -0.076 | -0.134 | 0.227 | -0.027 | -0.027 | 0.083 | 0.017 | -0.045 |
| STOM (UniProt P27105) | -0.039 | 0.019 | -0.018 | -0.054 | 0.004 | -0.064 | 0.14 | 0.028 | 0.014 | 0.039 | -0.035 | 0.025 | -0.041 | -0.002 | 0.007 | 0.01 | -0.053 | -0.092 | 0.005 | -0.017 |
| SLIRP (UniProt Q9GZT3) | 0.004 | 0.035 | -0.192 | -0.027 | -0.239 | -0.02 | 0.393 (active) | -0.016 | 0.088 | -0.342 | 0.175 | 0.008 | -0.035 | 0.039 | 0.286 | 0.028 | -0.031 | 0.214 | 0.113 | 0.019 |
| SSB (UniProt P05455) | -0.006 | -0.038 | -0.209 | 0.017 | 0.001 | -0.038 | 0.011 | -0.005 | 0.071 | -0.474 (active) | -0.02 | 0.024 | -0.026 | 0.024 | 0.019 | -0.003 | 0.003 | 0.036 | -0.175 | 0.074 |
| TAOK3 (UniProt Q9H2K8) | 0.007 | 0.002 | -0.48 (active) | 0.009 | -0.011 | 0.007 | 0.033 | 0.012 | 0.003 | 0.035 | 0.028 | -0.031 | 0.078 | 0.059 | -0.054 | 0.092 | 0.115 | 0 | -0.019 | 0.027 |
| SLC30A10 (UniProt Q6XR72) | 0.05 | -0.08 | -0.019 | -0.014 | -0.079 | 0.035 | -0.054 | -0.032 | 0.035 | 0.12 | 0.028 | -0.102 | 0.131 | 0.001 | -0.545 (active) | -0.031 | -0.073 | -0.086 | -0.002 | -0.025 |
| TBC1D23 (UniProt Q9NUY8) | 0.062 | -0.02 | -0.067 | 0.002 | -0.098 | -0.45 (active) | 0.071 | -0.046 | 0.055 | 0.01 | 0.029 | -0.038 | 0.005 | 0.005 | -0.071 | 0.035 | 0.034 | -0.074 | 0.006 | 0.041 |

— the supplement of paper PMC10849652
